Laboratory results published in PubChem BioAssay.
Active and inactive are the calls of the source.

Tests used:
[1] = binders of probe aFSTL3 on microarray, primary screen, stem cell growth factor project, biochemical, small-molecule microarray, fluorescence 635/667 (AID 1064); details: higher = more signal;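 further: measures binding of the biotinylated anti-FSTL3 antibody to printed compounds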
[2] = binders from COS7 lysate, DM2A8 probe, primary screen, torsin A project, cell lysate, small-molecule microarray, fluorescence 635/667 (AID 1065); details: higher = more signal, COS7 lysate expressing mutant human TOR1A
[3] = binders of probe aFGF2 on microarray, primary screen, stem cell growth factor project, biochemical, small-molecule microarray, fluorescence 635/667 (AID 1067); details: higher = more signal;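 further: measures binding of biotinylated aFGF2 protein to printed compounds on slides; z-score merges feature fluorescence and signal-to-noise across triplicate slides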
[4] = binders of probe aFGF10 on microarray, primary screen, stem cell growth factor project, biochemical, small-molecule microarray, fluorescence 635/667 (AID 1071); details: higher = more signal;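 further: score merges 667 nm spot intensity and signal to noise from triplicate slides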
[5] = molecular target: Neurogenic locus notch homolog protein 2 (Homo sapiens) (UniProt Q04721); test: Notch2 binders on small-molecule microarrays, primary screen, biochemical, small-molecule microarray, 635 nm fluorescence, stem cell growth factors (AID 1073); details: Notch2 binding, higher = more signal
[6] = molecular target: Pro-neuregulin-1, membrane-bound isoform (Homo sapiens) (UniProt Q02297); test: NRG1 binders on small-molecule microarrays, primary screen, psychiatric disease protein project, biochemical, small-molecule microarray, fluorescence 635/667 (AID 1075); details: NRG1 binding, 635 nm fluorescence, higher = more signal;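 further: score combines 667 nm spot fluorescence with signal to noise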
[7] = system: Neuregulin-1 EGF-like domain; test: binders of neuregulin-1 EGF-like domain, primary screen, biochemical, small-molecule microarray, 635 nm fluorescence (AID 1081); details: small-molecule microarray binding, higher = more signal;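 further: binding of the protein to compounds printed on small-molecule microarray slides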
[8] = FRG1 promoter luciferase signal modulators, primary screen, FRG1 inhibition for FSHD, cell-based, C2C12 myotubes, firefly/Renilla luciferase, luminescence (AID 1084); details: higher = more signal, called active from +8 up or from −8 down
[9] = binders of probe aFST on microarray, primary screen, stem cell growth factor project, biochemical, small-molecule microarray, fluorescence 635/667 (AID 1086); details: higher = more signal;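 further: score merges 667 nm fluorescence with signal-to-noise of each printed compound spot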
[10] = binders of probe aHhip on microarray, primary screen, stem cell growth factor project, biochemical, small-molecule microarray, fluorescence 635/667 (AID 1087); details: higher = more signal;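 further: score merges spot fluorescence at 667nm with spot signal to noise ratio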
[11] = system: PRMT1 (protein arginine N-methyltransferase 1); test: PRMT1 binders on small-molecule microarrays, primary screen, biochemical, small-molecule microarray, 635 nm fluorescence (AID 1088); details: small-molecule microarray binding, higher = more signal;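 further: binding of Prmt1 protein to compounds spotted on small-molecule microarray slides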
[12] = yeast growth modulation, basal conditions, primary screen, YJM789 clinical isolate, OD600, 24 h (AID 1089);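 further: growth of clinical yeast isolate S. cerevisiae YJM 789 seeded 1000 cells per well; test concentration not given here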; details: S. cerevisiae YJM789 growth, higher = more signal, called active from +8 up or from −8 down
[13] = fission yeast growth modulation, primary screen, strain 972, OD600, 24 h, no modulator (AID 1090);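 further: basal condition with compound alone and no growth modifier present; test concentration not given here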; details: S. pombe 972 growth, higher = more signal, called active from +8 up or from −8 down
[14] = S. cerevisiae growth modulation with rapamycin, primary screen, strain BY4716, OD600, 96 h (AID 1091); details: higher = more signal, called active from +8 up or from −8 down; further: test concentration not given here
[15] = molecular target: Torsin-1A-interacting protein 2 (Homo sapiens) (UniProt Q8NFQ8); test: LULL1 binders on small-molecule microarray, primary screen, cell lysate, human LULL1 lysate, 635/667 nm fluorescence (AID 1092); details: hLULL1 lysate binding, 635 nm fluorescence, higher = more signal;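 further: probe is lysate of COS7 cells overexpressing human LULL1; score merges per-feature 667 nm fluorescence with signal-to-noise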
[16] = E. coli growth modulation, two-sided OD650, primary screen, E. coli filamentation project, strain DRC41, 24 h (AID 1093); details: OD650, 24 h, higher = more signal, called active from +8 up or from −8 down;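 further: MC1000 strain lacking acrAB efflux and sulA so SOS filamentation is blocked; test concentration not given here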
[17] = small-molecule microarray binders of probe aLefty2, primary screen, biochemical, biotinylated probe, 635/667 nm fluorescence (AID 1094); details: higher = more signal;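 further: score merges spot fluorescence near 667 nm with spot signal-to-noise ratio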
[18] = system: Noggin (protein binding on small-molecule microarray); test: Noggin binders on small-molecule microarray, primary screen, biochemical, 635/667 nm fluorescence (AID 1095); details: 635 nm fluorescence, higher = more signal;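 further: score merges 667 nm feature fluorescence with signal to noise over triplicate slides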
[19] = molecular target: Neurogenic locus notch homolog protein 3 (Homo sapiens) (UniProt Q9UM47); test: NOTCH3 binders on small-molecule microarray, primary screen, biochemical, 635/667 nm fluorescence (AID 1096); details: NOTCH3 binding, 635 nm fluorescence, higher = more signal
[20] = small-molecule microarray binders of probe aEGFR, primary screen, biochemical, biotinylated probe, 635/667 nm fluorescence (AID 1097); details: higher = more signal;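 further: probe is a biotinylated anti-EGFR antibody binding compounds printed on slides; score combines fluorescence near 667 nm and signal to noise of each spot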

Torsin-1A-interacting protein 2 (Homo sapiens), sequence (Q8NFQ8 whole entry, looked up): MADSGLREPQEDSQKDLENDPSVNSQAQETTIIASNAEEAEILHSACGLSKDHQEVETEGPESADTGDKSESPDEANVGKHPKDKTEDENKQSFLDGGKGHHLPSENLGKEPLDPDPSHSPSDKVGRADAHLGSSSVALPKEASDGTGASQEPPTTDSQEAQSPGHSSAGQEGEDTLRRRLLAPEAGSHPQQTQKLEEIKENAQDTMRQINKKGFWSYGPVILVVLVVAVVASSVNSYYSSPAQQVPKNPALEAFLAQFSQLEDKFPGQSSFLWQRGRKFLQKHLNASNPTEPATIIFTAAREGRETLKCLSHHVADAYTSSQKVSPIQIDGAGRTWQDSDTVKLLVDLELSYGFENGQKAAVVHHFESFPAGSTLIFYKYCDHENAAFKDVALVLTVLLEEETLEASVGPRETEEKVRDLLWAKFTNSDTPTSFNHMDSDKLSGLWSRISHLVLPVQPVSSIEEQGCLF
Pro-neuregulin-1, membrane-bound isoform (Homo sapiens), sequence (Q02297 whole entry, looked up, the tested form may be a part, canonical isoform): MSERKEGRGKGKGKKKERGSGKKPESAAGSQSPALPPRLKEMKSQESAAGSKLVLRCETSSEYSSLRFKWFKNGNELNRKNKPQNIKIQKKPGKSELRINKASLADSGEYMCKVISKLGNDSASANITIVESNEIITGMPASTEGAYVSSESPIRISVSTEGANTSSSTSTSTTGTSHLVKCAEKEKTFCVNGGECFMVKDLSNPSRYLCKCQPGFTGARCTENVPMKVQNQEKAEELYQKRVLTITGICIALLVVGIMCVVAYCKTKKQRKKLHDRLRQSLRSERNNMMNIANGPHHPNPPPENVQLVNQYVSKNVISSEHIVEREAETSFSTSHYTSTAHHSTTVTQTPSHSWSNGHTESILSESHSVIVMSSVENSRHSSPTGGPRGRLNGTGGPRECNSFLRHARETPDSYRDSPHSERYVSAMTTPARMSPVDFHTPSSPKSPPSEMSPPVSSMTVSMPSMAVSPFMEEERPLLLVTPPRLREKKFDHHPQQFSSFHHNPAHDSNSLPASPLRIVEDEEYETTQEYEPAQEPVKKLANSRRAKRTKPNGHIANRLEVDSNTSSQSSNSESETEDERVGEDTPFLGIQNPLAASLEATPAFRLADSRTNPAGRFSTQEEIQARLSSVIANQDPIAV
Neurogenic locus notch homolog protein 2 (Homo sapiens), sequence (Q04721 whole entry, looked up, canonical isoform): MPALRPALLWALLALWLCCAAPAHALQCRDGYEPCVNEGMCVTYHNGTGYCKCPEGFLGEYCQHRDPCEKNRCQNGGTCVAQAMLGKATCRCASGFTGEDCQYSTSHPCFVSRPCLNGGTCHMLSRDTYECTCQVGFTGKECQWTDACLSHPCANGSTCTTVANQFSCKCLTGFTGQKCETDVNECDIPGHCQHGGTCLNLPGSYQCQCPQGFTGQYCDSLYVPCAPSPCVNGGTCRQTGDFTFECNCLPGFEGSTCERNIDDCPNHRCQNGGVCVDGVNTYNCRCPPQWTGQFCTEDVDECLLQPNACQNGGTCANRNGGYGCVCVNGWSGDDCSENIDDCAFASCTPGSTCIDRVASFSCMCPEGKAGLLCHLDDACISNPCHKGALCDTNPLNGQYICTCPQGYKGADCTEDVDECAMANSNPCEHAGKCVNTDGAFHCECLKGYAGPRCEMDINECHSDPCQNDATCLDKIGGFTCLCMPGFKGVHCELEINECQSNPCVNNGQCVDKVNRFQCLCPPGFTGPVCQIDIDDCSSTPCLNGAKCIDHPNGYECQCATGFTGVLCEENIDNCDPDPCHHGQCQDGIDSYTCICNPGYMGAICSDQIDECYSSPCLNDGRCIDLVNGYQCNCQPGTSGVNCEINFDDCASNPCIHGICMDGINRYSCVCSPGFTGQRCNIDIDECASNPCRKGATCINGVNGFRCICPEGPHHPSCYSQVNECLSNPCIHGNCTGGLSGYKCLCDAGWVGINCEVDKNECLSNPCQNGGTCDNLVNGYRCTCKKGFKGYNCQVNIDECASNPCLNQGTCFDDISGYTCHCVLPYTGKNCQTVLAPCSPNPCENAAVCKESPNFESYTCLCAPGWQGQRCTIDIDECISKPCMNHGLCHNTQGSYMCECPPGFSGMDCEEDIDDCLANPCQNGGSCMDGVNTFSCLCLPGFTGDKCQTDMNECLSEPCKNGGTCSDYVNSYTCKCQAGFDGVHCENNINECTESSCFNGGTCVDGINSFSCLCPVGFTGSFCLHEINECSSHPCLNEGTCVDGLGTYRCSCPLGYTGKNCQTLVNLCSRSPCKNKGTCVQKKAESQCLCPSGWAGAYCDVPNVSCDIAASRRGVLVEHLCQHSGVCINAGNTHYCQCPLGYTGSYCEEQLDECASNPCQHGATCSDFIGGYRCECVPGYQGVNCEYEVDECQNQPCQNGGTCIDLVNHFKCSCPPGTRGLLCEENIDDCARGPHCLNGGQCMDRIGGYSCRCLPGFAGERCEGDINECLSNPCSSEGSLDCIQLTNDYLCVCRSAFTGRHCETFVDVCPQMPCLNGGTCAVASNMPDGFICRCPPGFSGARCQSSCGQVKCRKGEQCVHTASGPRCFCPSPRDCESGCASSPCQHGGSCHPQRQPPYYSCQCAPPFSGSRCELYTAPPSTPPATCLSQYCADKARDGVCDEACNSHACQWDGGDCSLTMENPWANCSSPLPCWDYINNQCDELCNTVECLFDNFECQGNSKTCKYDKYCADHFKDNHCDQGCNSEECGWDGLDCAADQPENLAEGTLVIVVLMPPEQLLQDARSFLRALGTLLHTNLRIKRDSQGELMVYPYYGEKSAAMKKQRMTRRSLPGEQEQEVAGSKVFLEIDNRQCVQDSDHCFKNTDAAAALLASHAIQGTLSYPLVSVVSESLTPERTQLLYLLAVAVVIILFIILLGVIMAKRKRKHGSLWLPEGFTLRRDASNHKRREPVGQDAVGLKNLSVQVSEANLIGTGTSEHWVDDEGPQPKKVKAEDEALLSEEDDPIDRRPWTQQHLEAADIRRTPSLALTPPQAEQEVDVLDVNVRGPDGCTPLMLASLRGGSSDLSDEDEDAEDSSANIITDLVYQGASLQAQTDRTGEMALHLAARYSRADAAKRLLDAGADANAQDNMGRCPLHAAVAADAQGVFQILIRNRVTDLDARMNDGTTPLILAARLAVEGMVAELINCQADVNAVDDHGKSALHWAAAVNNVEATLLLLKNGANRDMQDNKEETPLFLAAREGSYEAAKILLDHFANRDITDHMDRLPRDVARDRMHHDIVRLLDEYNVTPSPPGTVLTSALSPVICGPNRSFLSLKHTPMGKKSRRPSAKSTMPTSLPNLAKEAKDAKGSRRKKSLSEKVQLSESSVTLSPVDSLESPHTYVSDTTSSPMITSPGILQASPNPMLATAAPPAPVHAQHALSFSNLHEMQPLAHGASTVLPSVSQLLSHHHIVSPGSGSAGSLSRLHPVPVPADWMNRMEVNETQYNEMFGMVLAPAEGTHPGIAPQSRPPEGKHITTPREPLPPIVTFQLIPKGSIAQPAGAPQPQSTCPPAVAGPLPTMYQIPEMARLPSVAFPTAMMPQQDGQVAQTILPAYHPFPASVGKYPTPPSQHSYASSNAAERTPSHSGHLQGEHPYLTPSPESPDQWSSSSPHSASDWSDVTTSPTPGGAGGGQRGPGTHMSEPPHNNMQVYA

Row | SMILES | composite z-score [1] | composite z-score [2] | composite z-score [3] | composite z-score [4] | composite z-score [5] | composite z-score [6] | composite z-score [7] | z-score [8] | composite z-score [9] | composite z-score [10] | composite z-score [11] | z-score [12] | z-score [13] | z-score [14] | composite z-score [15] | z-score [16] | composite z-score [17] | composite z-score [18] | composite z-score [19] | composite z-score [20]
1 | COc1ccc([Si](C)(C)[C@H]2[C@H](CC(=O)N(CCO)Cc3ccccc3)O[C@@]3(C(=O)N(Cc4cccc(N5CCOC5=O)c4)c4ccccc43)[C@@H]2C)cc1 | -0.243 | 0.635 | -0.0737 | 0.171 | 0.0078 | 1.2 | 0.974 | -0.551 (inactive) | -0.0174 | 0.176 | 1.56 | -0.0337 (inactive) | -0.166 (inactive) | 3.02 (inactive) | 1.35 | 1.17 (inactive) | -0.0724 | 0.722 | 0.403 | -0.167
2 | COCCOC(=O)N1C(=O)[C@@]2(c3cc(C#CCNC(N)=O)ccc31)[C@H](C(=O)N1CCc3cc(OC)c(OC)cc3C1)[C@H]1C(=O)O[C@H](c3ccccc3)[C@H](c3ccccc3)N1[C@@H]2c1ccccc1OCCO | -0.178 | 1.05 | -0.0908 | 0.371 | 0.749 | 0.202 | 0.869 | -0.902 (inactive) | 0.31 | -0.191 | 1.37 | -0.959 (inactive) | 0.319 (inactive) | 3.2 (inactive) | 2.14 | 1.16 (inactive) | 0.0253 | 1.36 | 1.11 | -0.0734
3 | COC(=O)C1=CC(CCCO)=CC(C2CC2)N(C)C=C1C(=O)OC (stereo not given) | 0.0334 | -0.144 | -0.101 | -0.0269 | 0.448 | 2.06 | 0.935 | -0.327 (inactive) | -0.308 | -0.0994 | 0.723 | -1.81 (inactive) | -0.761 (inactive) | -1.62 (inactive) | 2.79 | -0.705 (inactive) | -0.117 | -0.178 | -0.752 | -0.43
4 | CCCC[C@@H]1C[C@H]1[C@@H](NC(=O)Cc1ccccc1)c1ccc(-c2ccccc2)cc1 | -0.153 | 0.0056 | -0.0064 | -0.165 | 0.61 | 0.212 | 0.386 | 0.0529 (inactive) | 0.482 | -0.0237 | 0.0706 | 0.341 (inactive) | 0.373 (inactive) | -0.116 (inactive) | 2.94 | -0.255 (inactive) | -0.0204 | -0.219 | 0.0419 | -0.125
5 | COC(=O)[C@@]1(Cc2ccc(OC)cc2)[C@H]2c3cc(C(=O)N(C)C)n(Cc4ccc(Cl)c(C(F)(F)F)c4)c3C[C@H]2CN1C(=O)c1ccccc1 | 1.33 | 0.218 | 0.262 | 0.473 | 1.47 | 1.39 | 1.03 | 0.282 (inactive) | 1.73 | 1.71 | 0.295 | 1.01 (inactive) | 1.38 (inactive) | 2.98 (inactive) | 3.06 | -0.397 (inactive) | 0.539 | -0.0329 | 1.02 | 0.35
